High-throughput results (PubChem)
An excerpt weighted towards active compounds, which were near 12% of everything screened.
HP1b binding inh: blocks HP1-beta chromodomain binding to methylated histone tails. AlphaScreen HP1-beta / biotin-H3K9me3 peptide binding. Potency, µM (doses to about 114 µM), for the others: top-dose activity change, negative = inhibition, actives largely listed as inhibitors. hit rate 0.56% among 390,000; also: nearly all actives have a fitted effect of over 70% in size
Target sequence (P83916 whole entry, looked up): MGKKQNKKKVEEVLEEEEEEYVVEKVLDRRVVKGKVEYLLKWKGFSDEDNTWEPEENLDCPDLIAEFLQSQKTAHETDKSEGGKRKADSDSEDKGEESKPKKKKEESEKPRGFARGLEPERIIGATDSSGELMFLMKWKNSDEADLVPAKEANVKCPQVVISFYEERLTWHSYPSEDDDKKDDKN
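AlphaScreen: HP1-beta (50 nM) preformed 30 min with biotin-H3(1-18)K9me3 peptide (50 nM) in PBS pH 7.4, 0.01% Tween-20. Compound added for 30 min at RT, then streptavidin donor/nickel chelate acceptor beads (10 ug/mL) for 30 min.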
G9a inh: G9a (human) methyltransferase inhibition | Potency, µM (series often up to 102 µM), for inactives: at the top dose activity, negative = inhibition, most hits filed as inhibitors | hit rate 8.8% among 350,000 | G9a H3K9 monomethylation, AlphaScreen, 2 h; also: % is scaled to controls: 0 for no effect and ±100 for the full control effect; nearly all actives have a fitted effect of over 75% in size
Target sequence (Q96KQ7 913-1193 limits assumed): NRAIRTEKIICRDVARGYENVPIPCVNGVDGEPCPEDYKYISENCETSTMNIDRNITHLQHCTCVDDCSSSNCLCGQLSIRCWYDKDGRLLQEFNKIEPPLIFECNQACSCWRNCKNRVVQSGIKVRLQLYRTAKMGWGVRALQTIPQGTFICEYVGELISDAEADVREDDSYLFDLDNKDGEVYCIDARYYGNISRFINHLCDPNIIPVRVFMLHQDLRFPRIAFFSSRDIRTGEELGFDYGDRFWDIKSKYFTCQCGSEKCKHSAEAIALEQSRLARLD
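Compounds were preincubated with 20 nM G9a for 15 min, after which biotinylated H3K9 peptide (500 nM) and SAM (20 uM) started a 2 h room-temperature reaction. Monomethylated product was quantified by antibody-based AlphaScreen chemiluminescence.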
Sfp inh: inhibitors of Bacillus subtilis Sfp phosphopantetheinyl transferase; Q9F4F7; Biochemical Sfp PPTase activity, qHTS; Potency, µM, inactives show largest response in the series, negative = inhibition, usual class: inhibitors; hit rate 3.5% among 310,000;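 also: the enzyme is Sfp with the accession as filed and its product quenches rhodamine fluorescence; 0% = enzyme reaction without inhibitor and -100% = no enzyme wells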
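With Hepes-Na pH 7.6 buffer containing 10 mM MgCl2, Sfp (15 nM) modified BHQ-2-YbbR (12.5 uM) using rhodamine-CoA (5 uM). Two reads 30 minutes apart at 525/598 nm yielded each well's rate.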
PLK1 PBD inh: PLK1 (human) polo-box domain binding inhibition. Plk1 PBD binding of FITC phosphopeptide, fluorescence polarization. Potency, µM, without a hit: max response, negative = inhibition, hits mostly inhibitors. hit rate 2.8% among 360,000. AID 720504; also: series mostly up to about 57 µM; % is scaled to controls: 0 for no effect and ±100 for the full control effect; nearly all actives have a fitted effect of over 65% in size
JMJD2A Tudor: blocks the human JMJD2A Tudor domain; O75164; AlphaScreen JMJD2A-Tudor / H3K4me3 peptide binding; Potency, µM (series often up to 114 µM), for inactives: at the top dose activity change, negative = inhibition, hits mostly inhibitors; hit rate 4.4% among 390,000; also: % is scaled to controls: 0 for no effect and ±100 for the full control effect; nearly all actives have a fitted effect of over 50% in size
BAZ2B inh: inhibitors of human BAZ2B bromodomain; hit rate 4.4% among 360,000; Potency, µM (top dose mostly 114 µM), without a hit: at the highest dose activity change, negative = inhibition, most hits filed as inhibitors; AID 504333; AlphaScreen BAZ2B-H3K14Ac peptide displacement; Q9UIF8; also: % is scaled to controls: 0 for no effect and ±100 for the full control effect; nearly all actives have a fitted effect of over 60% in size
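Multi-concentration screen (max 110 uM) measuring displacement of acetylated histone H3 peptide from BAZ2B by AlphaScreen, using 50 nM protein, 50 nM peptide and 10 ug/mL streptavidin donor plus Ni-chelate acceptor beads.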
The depositor's hits bear a star; ? = inconclusive; · = not tested or not shown; [ ] = dose if it differs, or a comment. Calls follow the shape of the dose curve; as a rule, active = well fitted curve in the direction sought with a large enough effect; inconclusive = small, poorly fitted or top-dose-only effect, or another doubt; inactive = no such curve, though single readings can be large; an effect the other way counts as inactive or inconclusive. Potency is read from the fitted curve at half-maximal effect.

SMILES	HP1b binding inh	G9a inh	Sfp inh	PLK1 PBD inh	JMJD2A Tudor	BAZ2B inh
COc1ccccc1NC(=O)c1ccc(NC(=O)CSc2n[nH]c(N)n2)cc1	-4.8%	?	21.6%	29.9µM*	-35.1%	-9.1%
CC(C)[C@@H]1NC(=O)c2cc([N+](=O)[O-])cc(I)c2NCCCC[C@@H](C(=O)NC(CC(=O)O)C(N)=O)NC(=O)[C@H](CO)NC1=O (stereo partly specified)	·	44.7µM*	21.1%	·	·	50.1µM*
Cc1c(Cc2ccc3c(c2)OCO3)sc(NC(=O)c2ccc3ccccc3c2)c1C(N)=O	-2.3%	6.31µM*	12.6µM*	13.4µM*	-9.0%	-5.6%
O=C(NCCOc1ccccc1)O[C@@H]1C(=O)c2cc(Br)ccc2O[C@H]1c1ccc2c(c1)OCO2	·	·	25.8%	·	·	·
N#Cc1ccc(NC2=NS(=O)(=O)c3ccccc32)cc1	14.9%	-8.3%[59 µM]	·	·	-7.5%	-21.9%
CC(C)[C@H](NC(=O)[C@H](Cc1ccccc1)n1c(=O)[nH]c2ccccc2c1=O)C(=O)N[C@@H](Cc1ccccc1)C(=O)O	28.6%	·	16.4%	-1.5%	-12.9%	4.1%
CNS(=O)(=O)c1ccc(NC(=O)c2ccoc2C)cc1	28.6%	-33.5%	24.0%	-2.0%	3.0%[11.4 µM]	-21.5%
CCN(CC)S(=O)(=O)c1cccc(-c2cn3cc(C)ccc3n2)c1	10.5%	?	-20.4%	-2.9%	-23.3%	-28.5%
CC(C)C[C@@H](CNCC(=O)[C@H](CC(=O)O)NC(=O)c1[nH]cnc1C(=O)N[C@H](CN)CC(C)C)NC(=O)c1nc[nH]c1C(=O)N[C@@H](Cc1ccccc1)C(=O)O	-13.9%	·	·	?	50.1µM*	·
Cc1ccc(C)c(NC(=S)N/N=C/C(C)c2ccccc2)c1 (stereo unspecified)	28.1%	35.5µM*	-29.9%	-8.4%	-10.6%	?
O=C(Nc1ccc(O)cc1)/C(=C\C=C\c1ccccc1)NC(=O)c1ccccc1	1.8%	?	19.1%	-15.5%	-34.7%	?
N#CCC(=O)NNc1c([N+](=O)[O-])cc(C(F)(F)F)cc1[N+](=O)[O-]	?	50.1µM*	11.0%	-10.0%	?	50.1µM*
CN1C(=O)/C(=C/c2ccco2)SC1=Nc1ccc(N2CCOCC2)cc1	?	7.08µM*	1.8%	-8.4%	-25.0%	7.94µM*
O=C(CCC1CCCC1)N1CCN(C(=O)COc2ccccc2)CC1	-5.6%	50.1µM*	-3.8%	23.8µM*	-19.2%[11.4 µM]	8.6%
CC1CN(CCOCCSc2ccccc2)CC(C)O1 (stereo unspecified)	18.3%	35.2%[12.7 µM]	2.5%	-14.3%	-15.9%	-19.3%
O=C(Cn1nc(-c2ccccc2)c2cnc3ccc(F)cc3c21)NC1CCCC1	7.2%	8.1%[59 µM]	·	·	-11.0%	-3.3%
CC(C)c1ccc(C2/C(=C(\O)c3ccc4c(c3)OCCO4)C(=O)C(=O)N2CCN2CCOCC2)cc1 (stereo unspecified)	47.8%	?	-8.8%	-29.4%	-30.4%	-15.5%[57.1 µM]
O=C(O)C(Cc1ccccc1)n1c(=S)[nH]c2ccccc2c1=O (stereo unspecified)	47.9%	?	2.7%	?	14.1µM*	-10.4%
CC(C(=O)NC1C=CS(=O)(=O)C1)N1C(=O)/C(=C/c2ccc(Cl)cc2)SC1=S (stereo unspecified)	-25.7%	·	?	?	?	22.4µM*
CS(=O)(=O)c1ncc(Cl)c(C(=O)N2CCN(c3cccc(Cl)c3)CC2)n1	32.3%	12.6µM*	·	·	-17.0%	?
Cc1ccccc1C(=O)Nc1ccc(Br)c(C)n1	18.4%	17.5%[59 µM]	0.7%	?	15.1%[11.4 µM]	29.6%
Cc1ccc(NC(=O)C(=O)NCCc2sc(-c3ccc(Cl)cc3)nc2C)cc1C	20.9%[57 µM]	19.5%[59 µM]	·	·	-20.1%	-17.3%
COc1ccc(NC(=O)CSc2nnc(Cc3cccn3C)n2CCc2ccccc2)c(OC)c1	-27.5%	32.4%[0.501 µM]	-7.1%	-8.3%	?	50.1µM*
O=C(O)c1c[nH]ccc1=O	-31.9%	?	-14.1%	-7.5%	7.08µM*	?
CN(C)c1ccc(-c2ccc3ncnc(N(C)Cc4ccco4)c3c2)cc1	·	-13.8%[0.501 µM]	-15.6%	·	·	·
SMILES	HP1b binding inh	G9a inh	Sfp inh	PLK1 PBD inh	JMJD2A Tudor	BAZ2B inh
COC(=O)c1ccc(Cl)cc1NC(=O)N1CC(C)Oc2ccccc21 (stereo unspecified)	33.6%	-20.6%[59 µM]	·	·	-25.7%	?
CCC1(c2ccc(F)cc2)NC(=O)N(CC(=O)N2CC(=O)Nc3ccccc32)C1=O (stereo unspecified)	19.8%	-23.5%	·	4.7%	-4.1%	5.7%
CC(=O)c1ccccc1Oc1cc(NN2CCCCC2)c([N+](=O)[O-])cc1[N+](=O)[O-]	9.0%	28.2µM*	5.2%	-11.7%	?	31.6µM*
COc1ccccc1N1CCN(C(=O)CN2C(=O)COc3ccc(S(=O)(=O)N4CCCC4)cc32)CC1	54.2%	27.4%[59 µM]	·	·	-13.6%	11.9%
O=C(O)c1ccccc1N=Nc1c(O)[nH]c2ccc([N+](=O)[O-])cc12	70.8µM*	25.1µM*	-16.4%	?	?	50.1µM*
CCOC(=O)N1CCN(C(=O)c2cc(COc3c(F)cccc3F)on2)CC1	30.1%	62.3%	8.2%	3.2%	-10.3%	1.2%
Cc1cnc(C(=O)OCC(=O)c2c[nH]c3ccccc23)cn1	33.3%	-7.6%[12.7 µM]	·	4.4%	-10.5%	8.7%
C[C@@H]1CN([C@@H](C)CO)C(=O)Cc2cc(NS(=O)(=O)c3cn(C)cn3)ccc2O[C@@H]1CN(C)C(=O)Nc1ccccc1	35.7%	·	·	-21.5%	-4.3%	·
N#Cc1ccccc1N=Cc1ccc(Br)cc1	-0.1%	4.7%[59 µM]	14.6%	?	11.0%[57.1 µM]	2.7%
COc1cccc(CN(C)C(=O)c2[nH]c(C)c(C(C)=O)c2C)c1OC	-5.5%	?	15.6%	26.7µM*	?	?
Cc1ccc(C(=O)Oc2coc(CSc3nnc(NC(=O)c4cccs4)s3)cc2=O)cc1	30.2%	12.6µM*	1.3%	-11.2%	-35.7%	-37.4%
O=c1cc(CO)oc(CN2CCN(CCO)CC2)c1O	-2.4%	?	-26.3%	-8.2%	2.82µM*	-30.3%
O=C1NN(c2ccccc2)C(=O)/C1=C\c1cccc(OC(=O)c2cccs2)c1	3.3%	?	50.1µM*	1.5µM*	?	56.2µM*
Cc1c(C)n(Cc2ccc(F)cc2)c2ccc(C(=O)NCCN3CCOCC3)cc12	-14.4%	50.1µM*	-11.3%	0.3%	?	50.1µM*
CCc1ccc(NCc2cc3ccc(OC)cc3n(CC(=O)Nc3ccccc3OC)c2=O)cc1	-5.1%	?	·	·	?	?
COc1ccc(C)cc1NC(=O)CSc1ccc(-c2sc(C)nc2C)nn1	26.8%	-30.5%	-0.7%	-12.3%	-6.2%	-22.4%
